From PubChem BioAssay (NCI) come the findings set out here.

Among the test systems are SK-MEL-2 melanoma; EKVX NSCLC; SN12C renal; UO-31 renal; TK-10 renal; A498 renal; CCRF-CEM leukemia; MOLT-4 leukemia; SR leukemia; RPMI-8226 leukemia; OVCAR-5 ovarian; OVCAR-4 ovarian; SK-OV-3 ovarian; IGROV1 ovarian; OVCAR-3 ovarian; HS 578T breast; NCI/ADR-RES ovarian; OVCAR-8 ovarian; ACHN renal.
What all share (experiment): NCI-60 one-dose screen, 48 h (100 = growth as untreated, 0 = no growth, -100 = all killed)
What all share (conditions): 10 µM unless noted

SMILES strings stand for the structures. Compounds without any hit were thinned out: in the full panel of roughly 83,000, 20% have a hit.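 In brief: 96-well plates, 48 h treatment, single concentration, percent growth endpoint.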 Values without a mark were called inactive. Activity calls are given as the source filed them. The calls were made as follows: active = growth percent below 10; inactive = the rest.

For `Cc1ccc(Nc2ccc(Nc3ccc(C)cc3S(=O)(=O)O)c3c2C(=O)c2ccccc2C3=O)c(S(=O)(=O)O)c1`, the growth was 101% in the assay on SK-MEL-2 melanoma; 91.5% in the assay with EKVX NSCLC; 98.5% with SN12C renal; 78.4% in the assay with UO-31 renal; 98.3% in the assay on TK-10 renal; 119% in the assay on A498 renal. Further, the growth with CCRF-CEM leukemia is 95.6%; in the assay with MOLT-4 leukemia, 116%; in the assay with SR leukemia, 108%; in the assay on RPMI-8226 leukemia it was 87.8%; in the assay on OVCAR-5 ovarian it was 106%; in the assay on OVCAR-4 ovarian it was 102%. In addition, the growth is 111% in the assay on SK-OV-3 ovarian; 114% in the assay on IGROV1 ovarian; 95.5% in the assay on OVCAR-3 ovarian; 88.7% with HS 578T breast; 102% with NCI/ADR-RES ovarian.
`O=S(=O)(Cc1ccccc1)c1nc2ccccc2s1`: the growth in the assay on SK-MEL-2 melanoma was 57.7%; in the assay with EKVX NSCLC, 99.3%; in the assay with SN12C renal it was 35.5%; in the assay on UO-31 renal, 49.9%; with TK-10 renal it was 98%; in the assay on A498 renal, 111%. Also, the growth in the assay with CCRF-CEM leukemia was 15.4%; with MOLT-4 leukemia it was 14.1%; in the assay with SR leukemia it was 17%; in the assay on RPMI-8226 leukemia, 20.4%; with OVCAR-8 ovarian it was 88.8%; in the assay with OVCAR-5 ovarian, 102%. Also, the growth in the assay with OVCAR-4 ovarian is 63.7%; with SK-OV-3 ovarian, 101%; in the assay on IGROV1 ovarian, 61.1%; with OVCAR-3 ovarian, 79.2%; in the assay with HS 578T breast, 96.2%; with NCI/ADR-RES ovarian, 96.5%.
As for `COc1cc(-c2cccc([N+](=O)[O-])c2)c(-c2nc(-c3ccccc3)c(-c3ccccc3)n2C2CC2)cc1OC`, the growth in the assay on SK-MEL-2 melanoma was 57.6%; with EKVX NSCLC, 57.2%; with SN12C renal, 75.1%; in the assay with UO-31 renal, 37.7%; in the assay on TK-10 renal it was 66.2%; in the assay with A498 renal it was 77.6%. Moreover, the growth with CCRF-CEM leukemia is 48.1%; in the assay on MOLT-4 leukemia, 25.9%; with RPMI-8226 leukemia, 10.8%; with OVCAR-8 ovarian it was 62.8%; in the assay with OVCAR-5 ovarian, 87.3%; in the assay with OVCAR-4 ovarian it was 62.2%. The growth was 80% in the assay on SK-OV-3 ovarian; 78.5% in the assay on IGROV1 ovarian; 66.5% in the assay with OVCAR-3 ovarian; 83.4% in the assay with HS 578T breast; 62% in the assay with NCI/ADR-RES ovarian.
As to `[2H]c1nc(Nc2ncc(F)c(-c3cc(F)c4nc(C)n(C(C)C)c4c3)n2)c([2H])c([2H])c1CN1CCN(C([2H])([2H])C([2H])([2H])[2H])CC1`, the growth was 50.1% in the assay on SK-MEL-2 melanoma; 51.7% in the assay with EKVX NSCLC; 54.3% in the assay with SN12C renal; 23.2% in the assay on UO-31 renal; 21.6% in the assay on TK-10 renal; 35.2% in the assay on CCRF-CEM leukemia. Also, the growth with SR leukemia was 36.3%; in the assay on RPMI-8226 leukemia, 42.8%; in the assay with OVCAR-5 ovarian, 55.6%; in the assay with OVCAR-4 ovarian, 74.2%; in the assay on SK-OV-3 ovarian, 18.8%; in the assay with IGROV1 ovarian, 47.3%. Moreover, the growth in the assay with OVCAR-3 ovarian was 71%; with HS 578T breast, 35.7%; in the assay with NCI/ADR-RES ovarian, 81%.
As to `COc1ccc(C2CC(c3cnccn3)=NN2)cc1OC` (stereo not drawn), the growth with SK-MEL-2 melanoma was 79%; in the assay on EKVX NSCLC, 108%; in the assay with SN12C renal, 104%; in the assay on UO-31 renal it was 88.7%; in the assay with TK-10 renal it was 82.7%; in the assay with A498 renal, 112%. The growth with MOLT-4 leukemia is 72%; in the assay on RPMI-8226 leukemia, 82.6%; in the assay on OVCAR-8 ovarian it was 96.8%; in the assay on OVCAR-5 ovarian, 114%; in the assay on OVCAR-4 ovarian it was 118%; in the assay on SK-OV-3 ovarian it was 105%. The growth in the assay with IGROV1 ovarian was 108%; in the assay on OVCAR-3 ovarian, 102%; in the assay with HS 578T breast, 97.4%; in the assay on NCI/ADR-RES ovarian, 102%.
As for `O=C1NN(C(=O)c2ccc(O)cc2)C(c2ccccc2)=N/C1=C\c1cn(-c2ccccc2)nc1-c1ccccc1`, the growth was 100% in the assay with SK-MEL-2 melanoma; 102% in the assay on EKVX NSCLC; 89.2% in the assay on SN12C renal; 78.6% in the assay with UO-31 renal; 84.7% in the assay on TK-10 renal; 88.4% in the assay with ACHN renal. The growth is 89.7% with CCRF-CEM leukemia; 90% in the assay with RPMI-8226 leukemia; 97.2% with OVCAR-8 ovarian; 94% with OVCAR-5 ovarian; 95.3% in the assay on OVCAR-4 ovarian; 92.6% in the assay on SK-OV-3 ovarian. Further, the growth in the assay with IGROV1 ovarian is 91.5%; with OVCAR-3 ovarian it was 112%; in the assay with HS 578T breast, 99.8%; in the assay with NCI/ADR-RES ovarian, 99.7%.
Regarding `CCOC(=O)c1ccc(NC(=O)CCCN(CC)CC)cc1`, the growth in the assay on SK-MEL-2 melanoma was 73%; in the assay with EKVX NSCLC, 105%; in the assay with SN12C renal, 106%; in the assay on UO-31 renal, 88.7%; in the assay on TK-10 renal it was 88.2%; in the assay on A498 renal, 118%. In addition, the growth in the assay with CCRF-CEM leukemia is 106%; with MOLT-4 leukemia, 95.7%; with SR leukemia it was 92.8%; with RPMI-8226 leukemia, 97.8%; in the assay on OVCAR-8 ovarian it was 102%; in the assay on OVCAR-5 ovarian it was 106%. For the same compound, the growth in the assay on OVCAR-4 ovarian was 111%; with SK-OV-3 ovarian it was 109%; in the assay with IGROV1 ovarian it was 107%; with OVCAR-3 ovarian it was 105%; in the assay with HS 578T breast, 119%; in the assay on NCI/ADR-RES ovarian, 99%.
Consider `CN(C)CCOC(=O)Nc1ccc(Cl)cc1`, for which the growth was 79.4% in the assay on SK-MEL-2 melanoma; 101% in the assay on EKVX NSCLC; 107% in the assay on SN12C renal; 71.2% with UO-31 renal; 95.1% in the assay on TK-10 renal; 113% with A498 renal. In addition, the growth with CCRF-CEM leukemia was 80.5%; in the assay with MOLT-4 leukemia it was 89.9%; in the assay with SR leukemia, 101%; in the assay on RPMI-8226 leukemia, 94.3%; with OVCAR-8 ovarian, 97.5%; in the assay on OVCAR-5 ovarian, 109%. Besides, the growth was 117% with OVCAR-4 ovarian; 96.9% in the assay with SK-OV-3 ovarian; 103% in the assay with IGROV1 ovarian; 106% in the assay on OVCAR-3 ovarian; 94.7% with HS 578T breast; 104% in the assay with NCI/ADR-RES ovarian.
Consider `COc1cc2c(cc1OC)-c1ccc3cc4c(cc3c1N(CCCN1CCCCC1)C2)OCO4`, for which the growth in the assay with SK-MEL-2 melanoma is 68.8%; in the assay with EKVX NSCLC, 69.4%; with SN12C renal, 30.5%; in the assay with UO-31 renal, 37.6%; in the assay with TK-10 renal, 73.2%; in the assay on A498 renal, 65%. For the same compound, the growth is 19.6% in the assay on CCRF-CEM leukemia; 6.01% (active) with MOLT-4 leukemia; -7.48% (active) in the assay on SR leukemia; 14.5% in the assay on RPMI-8226 leukemia; 32.6% in the assay with OVCAR-8 ovarian; 74.7% in the assay with OVCAR-5 ovarian. Further, the growth with OVCAR-4 ovarian is 63.4%; in the assay with SK-OV-3 ovarian it was 75.7%; with IGROV1 ovarian it was 33.7%; in the assay with OVCAR-3 ovarian, 60.8%; with HS 578T breast it was 56.1%; in the assay on NCI/ADR-RES ovarian it was 54.7%.
